Source: PubChem BioAssay
Most compounds without a hit are left out; they make up all but 10% or so of the library.
PTEN del growth: suppresses growth of cells with PTEN deletion. HCT116 PTEN-null viability, CellTiter-Glo, 60 h; stronger effect = lower value. viability, % at 10 µM. 140,000 tested, 1.2% active. AID 827;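 active means viability at or below a set limit, 4 SD under the median of all tested compounds, cut at about 3.7% in these data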;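 further: PTEN knockout HCT116 line with beta catenin targeted HCT116 as companion control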
bCat KO growth: beta-catenin-lacking colon tumor cell growth suppression; HCT116 beta-catenin knockout viability, CellTiter-Glo, 60 h; stronger effect = lower value; viability, % at 10 µM; 140,000 tested, 1.5% active; AID 818;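 active means viability at or under a set limit, the compound median less 4 SD, cut at about 6% in these data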;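 further: 0% = Hyamine 1622 control at 20 µM and 100% = untreated cell control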
ROMK mod: modulators of human ROMK potassium channel; P48048; B-score at 10 µM; Tet-inducible ROMK, thallium flux fluorescence; actives lie on both sides; 130,000 tested, 2% active;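 active means signal ratio slope over the read window, or its plate-corrected B-score, at least 3 SD from the plate mean, either direction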;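 further: B-score of the F/F0 ratio slope over 7 to 12 s after thallium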
Target sequence (P48048 whole entry, looked up): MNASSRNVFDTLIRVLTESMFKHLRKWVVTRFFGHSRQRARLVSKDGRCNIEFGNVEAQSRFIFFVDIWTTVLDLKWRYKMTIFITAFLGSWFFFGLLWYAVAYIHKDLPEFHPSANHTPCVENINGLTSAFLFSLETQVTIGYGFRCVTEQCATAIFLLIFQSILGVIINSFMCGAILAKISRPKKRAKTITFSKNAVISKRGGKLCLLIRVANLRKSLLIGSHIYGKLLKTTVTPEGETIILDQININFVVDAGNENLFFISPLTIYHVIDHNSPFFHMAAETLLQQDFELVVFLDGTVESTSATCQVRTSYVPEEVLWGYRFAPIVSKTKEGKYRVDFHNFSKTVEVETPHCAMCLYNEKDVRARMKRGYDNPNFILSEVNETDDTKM
L major viab: inhibitors of Leishmania major promastigote growth. Leishmania major promastigotes, resazurin fluorescence viability. inhibition, % at 10 µM. 200,000 tested, 9% active; in the data active means inhibition above about 50%;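 further: promastigotes grown with compound for 44 hours at 28 °C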
p97 inhibitor: inhibitors of human p97 ATPase; 220,000 tested, 0.42% active; inhibition, % at 8 µM; P55072; recombinant p97 ATPase, Kinase-Glo ATP luminescence, 3 h; in the data active means inhibition above about 15%;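 further: 0% = DMSO vehicle and 100% = wells lacking enzyme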
INS promoter inh: TRM-6 insulin promoter activity inhibition; AID 1273; TRM-6 cells (human fetal islet line), insulin promoter-eGFP reporter, imaging; reporter expression induced with tamoxifen; 130,000 tested, 0.9% active; inhibition, % at 2 µM;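 active means inhibition above the mean plus 3 SD, with well images judged a real hit on visual review, cut at about 60% in these data, passing the limit was not always enough; inconclusive means inhibition over the cutoff but images rejected on review; inactive means inhibition not above the cutoff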
An asterisk follows results filed as active; u = inconclusive; x = no result shown.

SMILES | PTEN del growth | bCat KO growth | ROMK mod | L major viab | p97 inhibitor | INS promoter inh
Cc1ccnc(NC(=O)C2CCN(S(=O)(=O)c3cccc4nsnc34)CC2)c1 | 87 | 89 | x | 10 | 8 | -125
C=C(C)c1cccc(C(C)(C)NC(=O)Nc2ccc(OC)cc2)c1 | x | x | 0.14 | 16 | 3 | x
Cc1cc(C)nc(N/N=C/c2cc(C)n(CC(F)(F)F)c2C)n1 | x | x | 1.4 | 0 | 2 | x
CCOC(=O)c1sc(NC(=O)CCN2CCN(CC)CC2)c(C(=O)OCC)c1C | x | x | -0.15 | 100* | 4 | x
CCN(c1ccccc1)S(=O)(=O)c1ccc(Cl)c(C(=O)OCC(=O)c2[nH]c(C)c(C(C)=O)c2C)c1 | 98 | 93 | x | 53* | -5 | 0
Cc1cc(NS(=O)(=O)c2ccc(NC(=O)c3oc4ccccc4c3C)cc2)no1 | 96 | 92 | x | 0 | 0 | 79*
CCOC(=O)CC1C(=O)NCCN1C(=S)Nc1ccccc1 (stereo unspecified) | 94 | 88 | 1.1 | 57* | 6 | 41
Cc1ccc(NC(=O)c2cc(-c3ccccc3)nn2-c2ccccc2)c(Br)c1 | 24 | 48 | -0.073 | 69* | 6 | 18
COc1cc(-c2nnc(SCC(=O)NC3CCS(=O)(=O)C3)o2)cc(OC)c1OC (stereo unspecified) | x | x | -0.42 | -6 | 4 | -19
C=CCc1c(C)nc(-c2ccccc2)nc1N/N=C/c1ccncc1 | x | x | -1.3 | 68* | -4 | -44
CNC(=O)C1Cc2ccccc2CN1S(=O)(=O)c1cccs1 (stereo unspecified) | 95 | 92 | -0.0051 | 68* | -2 | 17
CCN(CC)S(=O)(=O)c1ccc2c(c1)C(=NO)c1cc(S(=O)(=O)N(CC)CC)ccc1-2 | 2.8* | 1.3* | -0.3 | 24 | -5 | -73
O=[N+]([O-])c1ccc(Sc2nnnn2-c2ccccc2)c(Cl)c1 | 19 | 18 | -1.4 | 90* | 4 | 55
O=C(CNC(=O)c1ccccc1)OCc1cc(=O)n2cc(Br)ccc2n1 | 99 | 98 | 0.17 | 7 | 7 | -93
N#CCCN1CCN(C(=O)c2c(N)no[n+]2[O-])CC1 | x | x | 0.006 | -8 | 5 | 17
Clc1ccc(N2CCOCC2)nn1 | x | x | x | -2 | 1 | 50
COc1ccc(N=C2SC(C(=O)Nc3ccc(OC)cc3)CC(=O)N2CCN2CCOCC2)cc1 (stereo unspecified) | 92 | 91 | 0.17 | 58* | -4 | 0
Cc1nn(Cc2c(Cl)cccc2Cl)c(C)c1NC(=O)c1cn(-c2ccccc2)nc1-c1ccccc1 | 0.5* | 0.6* | -0.57 | 83* | -1 | x
COc1ccc(C(=O)/C=C/c2ccc(N3CCCCC3)c([N+](=O)[O-])c2)cc1 | 103 | 98 | x | 28 | 2 | x
CC(C)CNC(=O)c1oc2ccccc2c1COc1ccccc1 | 81 | 84 | 0.079 | 6 | -4 | 17
Oc1ccc(CN2CCc3ccccc3C2)c2cccnc12 | 1.7* | 2.1* | -2.8 | 100* | -1 | 14
COc1cccc(C(=O)/C=C/c2ccc(SC)cc2)c1 | 12 | 6 | x | 46 | -2 | x
Cc1ccc(NS(=O)(=O)c2cc(NC(=O)c3ccc4c(c3)NC(=O)CS4)ccc2C)c(C)c1 | x | x | 0.67 | 64* | 1 | x
COc1ccc2c(c1)C=C(CN1CCN(C3CCCC3)C(CCO)C1)CO2 (stereo unspecified) | x | x | -0.078 | 88* | 3 | x
Fc1ccc(-c2cnn3c(-c4ccncc4)ccnc23)cc1 | x | x | 0.55 | 10 | -1 | 44
SMILES | PTEN del growth | bCat KO growth | ROMK mod | L major viab | p97 inhibitor | INS promoter inh
OCCC1CN(Cc2nc(-c3ccccc3)cs2)CCN1C1CCCC1 (stereo unspecified) | x | x | x | 84* | 6 | x
CC[C@H](C)[C@H](NC(N)=O)C(=O)Nc1ccccc1F | x | x | 0.53 | -8 | 4 | -33
Cc1ccccc1NC(=O)Cn1c([N+](=O)[O-])cnc1C | 92 | 83 | x | -3 | 1 | x
C/C(=N/NS(=O)(=O)c1ccc(C)cc1)c1cccc(NC(=O)c2cccc(Cl)c2)c1 | 69 | 89 | x | 9 | 1 | x
O=[N+]([O-])c1ccc(Nc2cccc(F)c2)nc1 | x | x | 0.02 | 1 | -1 | x
O=C(CCc1nnc(Cc2ccc3c(c2)OCO3)o1)NCc1nc2ccccc2s1 | x | x | 0.2 | -3 | 9 | 78*
COc1ccc(C(=O)NC(C(=O)NCC2CCCO2)C(C)C)cc1 (stereo unspecified) | x | x | 0.15 | -7 | 3 | 82*
O=C(NNc1nc(-c2ccc(Cl)cc2)cs1)c1ccco1 | 10 | 10 | 0.99 | 58* | 1 | -37
CC(C)(C)C(=O)Nc1nnc(CSCc2ccccc2F)s1 | 91 | 91 | -0.93 | 100* | 1 | -9
CCC(C)NC(=O)CSc1nc(-c2cccs2)cc(C(F)(F)F)n1 (stereo unspecified) | 91 | 91 | -0.48 | 1 | 3 | 9
COc1ccc(OC)c(C(O)c2coc3ccc(O)c(CN4CCOCC4)c23)c1 (stereo unspecified) | 100 | 92 | -0.064 | 4 | -5 | 42
CCN1CCN(c2ncnc3c2c(-c2ccccc2)cn3-c2ccc(F)cc2)CC1 | x | x | -0.11 | 86* | -6 | 0
O=c1cc(-c2ccco2)oc2c1ccc1ccccc12 | 78 | 88 | -0.22 | -3 | -4 | 0
Nc1sc2c([n+]1CCCS(=O)(=O)[O-])CCCC2 | x | x | x | -15 | 2 | 53
CC(NC(=O)C(c1ccccc1)c1ccccc1)C(=O)O (stereo unspecified) | 91 | 80 | -0.58 | -5 | 2 | 16
CCc1cc(/C(Cc2ccccn2)=N\Nc2ccccc2)c(O)cc1O | x | x | 0.17 | 59* | 2 | x
Cc1ccc(CC(=O)NC2CCSC2=O)cc1 (stereo unspecified) | x | x | 2.2 | -14 | 5 | 36
CCc1cccc(CC)c1NC(=S)N1CCn2cccc2C1c1cccnc1 (stereo unspecified) | 79 | 85 | -0.53 | 83* | -3 | x
Cc1ccc2c(CC(=O)NCCc3ccc(S(N)(=O)=O)cc3)coc2c1 | x | x | x | x | 0 | x
CCc1cc2c(SCC(=O)c3ccc(C)cc3)ncnc2s1 | 98 | 96 | 0.84 | -5 | -7 | -87
COc1cc2c(C(=O)N3CCN(c4cccc(Cl)c4)CC3)cn(CC(C)C)c(=O)c2cc1OC | 76 | 59 | -0.7 | 58* | -3 | 26
COc1ccc(OCCOCCN2CCOCC2)cc1 | 91 | 95 | 0.16 | -1 | -2 | 29
COCCCN(CCC#N)C(=O)c1c(-c2c(Cl)cccc2Cl)noc1C | x | x | x | x | 7 | x
COCCNCCCCOc1ccc(C)cc1[N+](=O)[O-] | 87 | 86 | -0.82 | 74* | 2 | -78
O=C(NC1CCCCCC1)c1cc(-c2ccccn2)nc2ccccc12 | x | x | -0.39 | 16 | -7 | x
SMILES | PTEN del growth | bCat KO growth | ROMK mod | L major viab | p97 inhibitor | INS promoter inh
COc1ccc(CCNCC(O)Cn2c3ccccc3c3ccccc32)cc1OC (stereo unspecified) | x | x | -1.3 | 100* | 3 | -100
CCCCCCOc1ccc(NC(=O)CC2C(=O)N(CC)C(=S)N2Cc2ccco2)cc1 (stereo unspecified) | 18 | 18 | -0.32 | 66* | -4 | 12
COc1cc(CC(NC(C)=O)C(=O)NC2CCN(c3c(Cc4ccccc4)c(C)nc4ncnn34)CC2)cc(OC)c1 (stereo unspecified) | 97 | 88 | -0.0076 | -7 | 2 | 17
Cc1cc(C)c(C#N)c(SCC(=O)c2ccc(Cl)cc2Cl)n1 | 43 | 62 | x | 100* | 1 | 69
O=C(Nc1ccc(C2CC2(Cl)Cl)cc1)c1ccccc1Br (stereo unspecified) | 88 | 84 | x | 83* | 6 | 33
CC(C)c1ccc2[nH]c(O)c(N=NC(=O)c3cccc(S(=O)(=O)Nc4ccccc4Cl)c3)c2c1 | 20 | 24 | 0.51 | 1 | 6 | 57
O=C(CSc1ccncc1)Nc1ccc2ccccc2c1 | x | x | -0.84 | 91* | 7 | 8
